Screening data (PubChem BioAssay)
Gal4-VP16 FLuc – inhibits Gal4-VP16 luciferase reporter, ROR gamma counter-screen | Potency, µM (series often up to 53.6 µM), for inactives: at the top dose activity, negative = inhibition, most hits filed as inhibitors | hit rate 3.5% among 310,000 | Drosophila S2 Gal4-VP16 UAS-luciferase, luminescence, 20 h;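 note: Gal4-VP16 expression switched on by copper sulfate through the metallothionein promoter; potency is the fitted concentration of half-maximal effect; % is set by controls: 0 for no effect and ±100 for the full control effect; nearly all actives have a fitted effect of over 50% in size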
RORg inh – blocks mouse ROR gamma transcriptional activity | P51450 | Drosophila S2 Gal4-RORgamma UAS-luciferase reporter, 20 h | Potency, µM (doses to about 53.6 µM), inactives show at the top dose activity change, negative = inhibition, most hits filed as inhibitors | hit rate 5.4% among 310,000 | AID 2551; note: potency is the fitted concentration of half-maximal effect; % is set by controls: 0 for no effect and ±100 for the full control effect; nearly all actives have a fitted effect of over 60% in size
Target sequence (P51450 whole entry, looked up, the tested form may be a part): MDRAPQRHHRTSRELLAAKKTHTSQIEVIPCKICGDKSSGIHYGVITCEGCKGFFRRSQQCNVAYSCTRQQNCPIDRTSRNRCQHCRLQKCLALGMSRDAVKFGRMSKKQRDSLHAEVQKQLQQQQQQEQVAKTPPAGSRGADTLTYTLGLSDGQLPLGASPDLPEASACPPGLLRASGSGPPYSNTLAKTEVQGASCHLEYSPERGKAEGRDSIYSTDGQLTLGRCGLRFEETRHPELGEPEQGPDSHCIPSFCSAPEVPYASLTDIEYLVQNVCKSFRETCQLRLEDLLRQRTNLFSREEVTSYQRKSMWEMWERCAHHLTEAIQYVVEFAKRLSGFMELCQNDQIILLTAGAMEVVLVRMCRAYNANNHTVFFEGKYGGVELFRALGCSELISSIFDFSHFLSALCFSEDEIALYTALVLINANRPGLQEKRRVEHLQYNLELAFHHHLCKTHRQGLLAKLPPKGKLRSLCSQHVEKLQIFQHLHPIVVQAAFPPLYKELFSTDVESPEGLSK
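In this cell-based reporter format, copper sulfate (700 uM final) drives Gal4–ROR gamma fusion expression from a metallothionein promoter in Drosophila Schneider cells; compounds preincubated 1 hr, reporter read after 20 hr at ambient temperature.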
ERG Ets-DNA blk – ERG Ets/DNA interaction inhibition. Potency, µM (top dose mostly 76.9 µM), for inactives: at the highest dose FP activity, negative = inhibition, most hits filed as inhibitors. fluorescence polarization, His-ERG Ets domain / labelled DNA. AID 624246. hit rate 0.028% among 370,000. P11308; active = well fitted inhibition curve with a large enough effect in the polarisation, with a control signal flat; inconclusive = small, poorly fitted or top-dose-only effect, or effect the other way, or a change in a side signal; inactive = no such curve, though single readings can be large or run the other way; the % refers to the polarisation;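 note: polarization taken with two DNA probes labelled with fluorescein and Texas red; potency is the fitted concentration of half-maximal effect; % of control where 0% means no effect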
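His-tagged ERG Ets domain (1 uM in the protein solution; 300mM KCl, 50mM Tris-HCl, 1mM EDTA, 1mM DTT, pH 7.5) received compound, then a probe mix of 5 nM fluorescein-DNA and 100nM Texas-615-DNA. Fluorescence polarization was read for both dyes.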
Integrin act MD – activators of alpha7 integrin expression for muscular dystrophy; alpha7betagal myoblasts, beta-gal FDG fluorescence, 48 h; Potency, µM (top dose mostly 38.3 µM), for the others: at the highest dose activation, usual class: activators; hit rate 0.064% among 350,000; AID 624291;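 note: potency is the fitted concentration of half-maximal effect; 100% = response of the positive control SU9516; nearly all actives have a fitted effect of over 60% in size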
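alpha7betagal+/- myoblasts (passage 13, 250/well) treated 48 h at 37C with compounds at 1:260 dilution of DMSO stock. Lysed, then beta-galactosidase activity read as FDG fluorescence (ex 480/em 540) after 30 min, with pre-read for autofluorescence.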
Giardia killer – Giardia lamblia killing; Giardia lamblia trophozoite viability; activity change, % at 7.66 µM, hits read low; hit rate 0.15% among 340,000; AID 540267; in the data active = activity change below about -80%; inconclusive = between about -30% and that limit;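 note: parasites exposed to compound for two days anaerobically before the ATP read; % is set by controls: 0 for no effect and ±100 for the full control effect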
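Each well holds 100 Giardia trophozoites and compound. After two days (48 hrs) at 37 deg C in anaerobic conditions, ATP is quantified by luminescence.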
Active calls of the source: *; ? = inconclusive; · = not tested or not shown; [ ] = remark or other dose. Many of the other results were omitted from the sample, so hits are more common in it than they were. Unless noted, calls come from the whole dose curve; as a rule, active = well fitted curve in the direction sought with a large enough effect; inconclusive = small, poorly fitted or top-dose-only effect, or another doubt; inactive = no such curve, though single readings can be large; an effect the other way counts as inactive or inconclusive.

SMILES	Gal4-VP16 FLuc	RORg inh	ERG Ets-DNA blk	Integrin act MD	Giardia killer
COc1cc(OC)c(OC)cc1/C=N/NC(=S)NCC1CCCO1 (stereo not drawn)	14µM*	6.3µM*	1%	-12%	-3
O=C(c1cc(-c2ccc3c(c2)OCO3)on1)N1CCCCC1	11µM*	?	2%	-15%	-17
COc1ccc([N+](=O)[O-])cc1NC(=O)C(C)OC(=O)Cn1[nH]c(=O)c2ccccc2c1=O (stereo not drawn)	·	·	16%	-14%	-3
CC(=O)Nc1ccc(SCC(CC(C)C)N2CCN(C)CCC2=O)cc1 (stereo not drawn)	-2%	-17%	·	·	6
Cc1ccccc1NC1=NCC(c2ccc([N+](=O)[O-])cc2)S1 (stereo not drawn)	22µM*	?	1%	-45%	3
CC(NC(=O)Cc1cc(F)cc(F)c1)C(=O)NC(C(=O)OC(C)(C)C)c1ccccc1 (stereo not drawn)	9%	?	·	·	·
Nc1c(C(=O)N2CCOCC2)sc2nc3c(cc12)CCCC3	?	10µM*	-4%	14%	-27
O=C(Cc1cccs1)N/N=C\c1ccc([N+](=O)[O-])s1	?	?	16%	-1%	-85*
CCNC(=O)CCSc1nnc(-c2ccc(O)cc2)o1	·	·	-5%	·	·
CCOC(=O)CN(c1ccccc1C)S(=O)(=O)c1ccc(Cl)cc1	-11%	14%	11%	-5%	11
N#C/C(=C\c1ccncc1)c1nc2ccccc2o1	?	-1%	17%	-29%	6
CN(NC(=O)c1ccccc1)c1ncc(C(F)(F)F)cc1Cl	-23%	1%	3%	8%	3
CCN(CC)c1ccc(/C=N/NC(=S)NCc2ccc(OC)cc2)cc1	1.4µM*	0.89µM*	-8%	14%	-10
CCOc1ccccc1CNC(=O)c1nc(-c2ccc(Cl)cc2)n2c1CCCCC2	·	·	-2%	·	·
Nc1ccc(C(=O)NC2CCSc3ccccc32)cc1[N+](=O)[O-] (stereo not drawn)	7.9µM*	?	5%	-11%	0
C/C(=N\NC(=S)Nc1cc(S(=O)(=O)N2CCOCC2)ccc1Cl)c1ccccc1F	6.3µM*	1.1µM*	-10%	9%	0
Cc1c(-c2ccc(O)cc2)nn(-c2ccc(O)cc2)c1-c1ccc(OCCN2CCCCC2)cc1	-1%	?	·	·	·
COC(=O)c1ccccc1NC(=S)NC(NC(=O)c1ccccc1[N+](=O)[O-])C(Cl)(Cl)Cl (stereo not drawn)	?	13µM*	-1%	-8%	-4
O=C(CCC1CCCC1)NNC(=O)c1ccccc1O	·	·	12%	-19%	-12
O=C(Nc1ccc2snnc2c1)Nc1cccc2ccccc12	?	-43%	3%	-27%	26
Cc1csc(NC(=O)C2CC(=O)N(c3ccc(C)c(C)c3)C2)n1 (stereo not drawn)	8%	0%	3%	0%	2
Cc1noc(C)c1CSc1ncnc2sc3c(c12)CCCCC3	?	7.9µM*	-1%	-2%	-5
C/C(=N\NC(=O)c1ccccc1-n1cccc1)c1ccccn1	·	·	·	-55%	·
COc1ccccc1NC(=S)NCCC(c1ccccc1)c1ccccc1	?	11µM*	2%	23%	5
CC(C)CC(CC(C)C)=NNC(=O)c1ccc2c(c1)OCO2	5%	13µM*	0%	-4%	0
SMILES	Gal4-VP16 FLuc	RORg inh	ERG Ets-DNA blk	Integrin act MD	Giardia killer
CN(c1ccccc1)S(=O)(=O)c1cccc(NS(=O)(=O)c2cccc(C(=O)O)c2)c1	·	·	·	-8%	4
CC(=O)Nc1ccc(NC(=O)CCN2C(=O)c3ccccc3C2=O)cc1	-20%	-12%[1.91 µM]	3%	8%	-11
CC[C@@H]1Cn2c(c3nc(-c4cc(Cl)cc(Cl)c4Cl)nc-3n(C)c2=O)N1	?	8.9µM*	·	·	·
Cn1c(=O)c(-c2cc(F)cc(F)c2)nc2cnc(Nc3ccccc3)nc21	?	10µM*	·	·	·
CCCCC(=O)NNC(=S)NC(=O)CCC	?	10µM*	-23%	-19%	-3
CCOCCn1c(COc2ccc(C)cc2)nc2ccccc21	5%	?	·	11%	9
COc1ccc(C(=O)N2CCN(c3ccc(NC(=O)c4cccs4)cc3)CC2)cc1	-8%	35%	-5%	18%	-2
O=C(O)c1ccc(S(=O)(=O)N[C@@H](Cc2ccc(O)cc2)C(=O)O)cc1	-15%	-1%	·	·	·
CN1CCN(c2ccccc2NC(=O)c2ccc(-c3cccc([N+](=O)[O-])c3)o2)CC1	-29%	-17%	·	-17%	23
Fc1ccc(NC(=S)NCc2ccccc2Cl)cc1	14µM*	7.1µM*	-4%	0%	-20
O=C(CSc1nnc(COc2ccccc2)o1)Nc1ccc(F)cc1	-1%	2%	-2%	18%	-1
COc1ccc2oc(=O)c(C(=O)Nc3cccc(C(=O)O)c3)cc2c1	·	·	-2%	·	·
CCn1cc(C2N3CC4(CC)CN2CC(CC)(C3)C4=O)c2ccccc21 (stereo not drawn)	·	·	0%	·	·
COc1cccc(C(=O)c2sc(NC(C)C)nc2N)c1	11µM*	?	-7%	-40%	17
O=C1c2cccc3c([N+](=O)[O-])ccc(c23)C(=O)N1c1nccs1	5µM*	5.6µM*	4%	-70%	28
COC(=O)[C@@H]1C[C@H]2CC[C@H](O)C[C@H]2N1Cc1c(F)cccc1Cl	1%	-1%	·	·	·
CN1CCc2cc3c(cc2[C@@H]1[C@@H]1C(=O)Oc2c1ccc1c2OCO1)OCO3	0%	21%	·	·	·
CCC1CCCCN1S(=O)(=O)c1ccc(C(=O)Nc2nnc(C3=COCCO3)o2)cc1 (stereo not drawn)	1µM*	0.89µM*	-5%	-3%	0
CN(C)c1ccc(/C=N/N2C(=S)SC(C)(C)C2N(O)C(=O)Nc2ccc([N+](=O)[O-])cc2)cc1 (stereo not drawn)	-4%	7.9µM*	-2%	-9%	-5
CCOc1ccc(C(=O)Nc2cccc(NC(=O)c3ccc(C(C)(C)C)cc3)c2)cc1Br	·	·	-1%	·	·
O=C(NC(=S)N(CC1CCC1)CC1CCCO1)c1cccc([N+](=O)[O-])c1 (stereo not drawn)	0.28µM*	56µM*	4%	-37%	?
CC1CN(C(=S)NC(=O)c2ccc([N+](=O)[O-])cc2)CC(C)O1 (stereo not drawn)	1.3µM*	0.45µM*	-1%	-23%	-9
O=[N+]([O-])c1ccc(N2CCN(C(=S)NCc3ccc(Cl)cc3)CC2)cc1	?	-25%	8%	-8%	15
Cc1ccc(S(=O)(=O)Nc2cc(C)cn(Cc3ccccc3)c2=O)cc1	14µM*	?	-1%	-21%	10
COc1ccccc1Nc1nc(N)nc(CN2CCN(c3ccccc3F)CC2)n1	7.9µM*	1.8µM*	6%	-11%	5
SMILES	Gal4-VP16 FLuc	RORg inh	ERG Ets-DNA blk	Integrin act MD	Giardia killer
O=C(Nc1ccc(S(=O)(=O)N2CCCCC2)cc1)c1ccc(CN2CCc3ccccc3C2)cc1	4.5µM*	?	3%	-37%	0
CCOC(=O)C1=C(c2ccccc2)NC(=S)NC1C (stereo not drawn)	?	10µM*	-2%	-9%	-14
O=C(NNC(=O)C(c1ccccc1)c1ccccc1)c1ccccn1	?	5.6µM*	5%	-63%	1
CO[C@@H]1/C=C\CC(=O)N[C@@H](C)C(=O)OC[C@@H](OC)[C@H](C)/C=C\CC(=O)OC[C@H]1C	-2%[10 µM]	16%[10 µM]	·	·	·
CCCCN1C(=S)NC[C@@H]1Cc1ccccc1	7.9µM*	1.8µM*	-10%	11%	9
O=C(NC(=S)Nc1cccc2cccnc12)c1ccccc1	6.3µM*	2.2µM*	13%	-28%	-10
